Results: PubChem BioAssay (NCI)
Compounds without any hit were thinned out: in the full panel of roughly 83,000, 20% have a hit.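 Each cell line was grown in a 96-well plate and treated with one concentration of compound for 48 hours. Values below 10 were considered active.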 A number with no mark means an inactive call. The source made the active and inactive calls.

Key:
Assay in all cases: NCI-60 one-dose screen, 48 h (100 = growth as untreated, 0 = no growth, -100 = all killed)
HOP-62 NSCLC = conditions: 10 µM unless noted
NCI-H460 lung = conditions: 10 µM unless noted
A549/ATCC NSCLC = conditions: 10 µM unless noted
786-0 renal = conditions: 10 µM unless noted
K-562 leukemia = conditions: 10 µM unless noted
MALME-3M melanoma = conditions: 10 µM unless noted
RXF 393 renal = conditions: 10 µM unless noted
SF-295 CNS = conditions: 10 µM unless noted
SF-539 CNS = conditions: 10 µM unless noted
UACC-257 melanoma = conditions: 10 µM unless noted
SNB-75 CNS = conditions: 10 µM unless noted
UO-31 renal = conditions: 10 µM unless noted
CAKI-1 renal = conditions: 10 µM unless noted
A498 renal = conditions: 10 µM unless noted
HL-60(TB) leukemia = conditions: 10 µM unless noted
MOLT-4 leukemia = conditions: 10 µM
RPMI-8226 leukemia = conditions: 10 µM unless noted
OVCAR-4 ovarian = conditions: 10 µM unless noted
BT-549 breast = conditions: 10 µM
HCC-2998 colon = conditions: 10 µM unless noted

| SMILES | growth (HOP-62 NSCLC) | growth (NCI-H460 lung) | growth (A549/ATCC NSCLC) | growth (786-0 renal) | growth (K-562 leukemia) | growth (MALME-3M melanoma) | growth (RXF 393 renal) | growth (SF-295 CNS) | growth (SF-539 CNS) | growth (UACC-257 melanoma) | growth (SNB-75 CNS) | growth (UO-31 renal) | growth (CAKI-1 renal) | growth (A498 renal) | growth (HL-60(TB) leukemia) | growth (MOLT-4 leukemia) | growth (RPMI-8226 leukemia) | growth (OVCAR-4 ovarian) | growth (BT-549 breast) | growth (HCC-2998 colon) |
| --- | --- | --- | --- | --- | --- | --- | --- | --- | --- | --- | --- | --- | --- | --- | --- | --- | --- | --- | --- | --- |
| C[As](=O)(O)c1ccc(C(=O)O)cc1 | 108% | 112% | 106% | 109% | 122% | 112% | 95.9% | 99.8% | 102% | 102% | 90.2% | 93.2% | 120% | 96.3% | 102% | 110% | 101% | 113% | 117% | 116% |
| C[C@@H]1O[C@@H](O[C@H]2CC[C@@]3(C)[C@H](CCC4[C@@H]3C(O)C[C@]3(C)[C@@H](c5ccc(=O)oc5)CC[C@]43O)C2)[C@H](O)[C@H](O)[C@H]1O (stereo partly specified) | -100% (active) | -80.7% (active) | -83.6% (active) | -94.1% (active) | – | -45.9% (active) | -52.3% (active) | -71.5% (active) | – | -99.7% (active) | -88.3% (active) | -97.3% (active) | -68.7% (active) | -27.9% (active) | – | – | – | -92.9% (active) | -89.9% (active) | -73.6% (active) |
| Cc1cc(N(CCCl)CCCl)ccc1C=Nc1ccc2ccccc2c1 | 42.7% | 26% | 69.8% | 75.5% | 80.7% | 84.9% | 71.5% | – | 69% | 37.8% | 72% | 50.8% | 1.75% (active) | -77.9% (active) | 46% | 43.7% | 78.8% | 83.5% | 86.1% | 94.5% |
| CCC(CC)(c1ccccc1)C(OC(N)=O)c1ccccc1 (stereo unspecified) | 84.7% | 90.1% | 76% | 82.9% | 66% | – | – | 71.9% | 103% | 85.8% | 74.8% | 71.4% | 60.7% | 79.2% | 96.1% | 80.2% | 79.7% | 83.7% | 110% | – |
| CC1(C)N=C(N)N=C(N)N1c1ccc(CCCCc2ccc(S(=O)(=O)F)cc2)cc1 | 31.9% | 12.3% | 14% | 25.1% | 19.7% | 52.8% | 43.2% | 7.77% (active) | 28.6% | 39.1% | 63.7% | 104% | 40.8% | 42.3% | 21.2% | 25.3% | 15.4% | 86.1% | 48.7% | 45.3% |
| CCN(CC)c1ccc(C=C2C(=O)NC(=S)NC2=O)cc1 | 98.1% | 104% | 89.2% | 96.7% | 78% | 123% | -22.3% (active) | 99.3% | 97.4% | 91.3% | 75.8% | 76.1% | 91.8% | 97.5% | 42.7% | 81% | -18.9% (active) | 90.9% | 98.5% | 96.8% |
| C=CC(=O)NC(O)C(Cl)(Cl)Cl (stereo unspecified) | 104% | 110% | 103% | 95.2% | 97.1% | 85.5% | 129% | 95.6% | 102% | 92.3% | 100% | 94.9% | 93.5% | 120% | 97.7% | 83.8% | 102% | 122% | 97.5% | 104% |
| OB([O][Hg][c]1ccccc1)[O][Hg][c]1ccccc1 | -90.3% (active) | -21.4% (active) | 24% | -76.6% (active) | -32.5% (active) | -88.1% (active) | -94.3% (active) | -32.1% (active) | -87.7% (active) | -98.3% (active) | -56% (active) | -94.1% (active) | -92.4% (active) | -31.2% (active) | -53.3% (active) | -38.8% (active) | -44.4% (active) | 7.38% (active) | -91.5% (active) | -45.5% (active) |
